“And” between values parts separate entries of the source, which are not always exact repeats. Equal entries are not always repeated. Results filed as inconclusive are left out. The source made the active and inactive calls. The calls were made as follows, unless noted: active = hit-call score of the fitted dose curve at least 0.9, where 1 is the maximum; inconclusive = response in the unintended direction; inactive = score below 0.9.
Columns and labels:
[1] = TOX21_p53_BLA_p2_viability: Viability Assessment in the Tox21 HCT-116 p53 Agonism Beta-lactamase Assay, Phase 2 (AID 2283591);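 also: actives lower the ATP signal meaning cytotoxicity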
Summary of the method: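 Cytotoxicity readout: CellTiter-Glo ATP luminescence, 30 min at room temperature, after the beta-lactamase read. Cells were HCT116 exposed 16 h at 37C to compounds pin-transferred at 217-fold dilution from DMSO stocks.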

[2] = biological target: Cellular tumor antigen p53 (Homo sapiens) (UniProt P04637); test: TOX21_p53_BLA_p2_ratio: Tox21 HCT-116 p53 Agonism Beta-lactamase Assay, Ratio, Phase 2 (AID 2283592)
Summary of the method: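 Readout: blue/green (460/530 nm) FRET emission ratio after 2 h CCF4-AM loading at room temperature, excitation 405 nm. HCT116 p53 bla cells, 16 h compound exposure at 37C, 5% CO2; agonist direction fitted against DMSO baseline.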

[3] = TOX21_p53_BLA_p3_viability: Viability Assessment in the Tox21 HCT-116 p53 Agonism Beta-lactamase Assay, Phase 3 (AID 2283593);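 also: cells exposed to compound for 16 h before reading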
Summary of the method: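 Cellular ATP was quantified by CellTiter-Glo luminescence, read after 30 min at room temperature. Beforehand, HCT116 cells (4000/well) received compound 5 h post-seeding, 217-fold diluted from DMSO, then incubated 16 h at 37C.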

[4] = biological target: Cellular tumor antigen p53 (Homo sapiens) (UniProt P04637); test: TOX21_p53_BLA_p3_ratio: Tox21 HCT-116 p53 Agonism Beta-lactamase Assay, Ratio, Phase 3 (AID 2283596)
Summary of the method: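 Cells were seeded at 4000/well, rested 5 h at 37C, then dosed with DMSO compound solutions (217-fold dilution) for 16 h. CCF4-AM substrate was loaded for 2 h at room temperature, and the 460/530 nm emission ratio was fitted for gain of signal versus DMSO.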

[5] = TOX21_p53_BLA_p4_viability: Viability Assessment in the Tox21 HCT-116 p53 Agonism Beta-lactamase Assay, Phase 4 (AID 2283597);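 also: hits lower the luminescence signal meaning cytotoxicity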
Summary of the method: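 ATP content by CellTiter-Glo luminescence, 30 min RT, read after the beta-lactamase ratio step. Cells: HCT116, 4000/well, compound added after 5 h, exposure 16 h at 37C. Signal loss = reduced viability.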

[6] = biological target: Cellular tumor antigen p53 (Homo sapiens) (UniProt P04637); test: TOX21_p53_BLA_p5_ratio: Tox21 HCT-116 p53 Agonism Beta-lactamase Assay, Ratio, Phase 5 (AID 2283599)
Summary of the method: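 Beta-lactamase reporter ratio (blue 460 nm over green 530 nm, 405 nm excitation) after 2 h CCF4-AM loading, in HCT-116 cells exposed 16 h at 37 C to compounds pinned at 217-fold dilution. Increases relative to DMSO baseline scored.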

[7] = TOX21_p53_BLA_p5_viability: Viability Assessment in the Tox21 HCT-116 p53 Agonism Beta-lactamase Assay, Phase 5 (AID 2283600)
Summary of the method: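 ATP luminescence (CellTiter-Glo, 30 min, RT) served as the viability read-out, with loss of signal indicating cytotoxicity. Compounds in DMSO were pinned at a 217-fold dilution onto 4000 cells/well and incubated 16 h, 37C.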

THRB (gene 7068) [8] = biological target: THRB (gene 7068) (UniProt P10828); test: TOX21_TRB_BLA_Antagonist_Followup_ratio: Tox21 Thyroid Hormone Receptor beta Antagonism Beta-lactamase (BLA) Follow-Up Assay, Ratio (AID 2283958)
Summary of the method: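 Read-out: blue/green (460:530 nm) ratio of cleaved to uncleaved CCF4-AM after 2 h at room temperature, fitted against DMSO baseline. HEK293T UAS-bla cells carrying GAL4-human TRβ LBD were exposed 18 h, 37C/5% CO2.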

[9] = TOX21_TRB_BLA_Antagonist_Followup_viability: Viability Assessment in the Tox21 Thyroid Hormone Receptor beta Antagonism Beta-lactamase (BLA) Follow-Up Assay (AID 2283961)
Summary of the method: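 Viability read as CellTiter-Glo ATP luminescence (loss of signal = cytotoxicity) in the same plates as the TRβ-bla readout. TRβ-LBD/GAL4 UAS-bla HEK293T cells were exposed to compounds, 11 concentrations in triplicate, for 18 h at 37C/5% CO2.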

THRB (gene 7068) [10] = biological target: THRB (gene 7068) (UniProt P10828); test: TOX21_TRB_COA_Antagonist_Followup_ratio: Tox21 Thyroid Hormone Receptor beta Antagonism through Coactivator Recruitment Follow-Up Assay, Ratio (AID 2283967)
Summary of the method: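 Coactivator recruitment to the GST-tagged TRb ligand-binding domain (5.0 nM) was read as the 520/495 nm TR-FRET ratio, using 200 nM fluorescein SRC-2 peptide and 2 nM terbium anti-GST. Scaled between DMSO and T3 wells; loss of signal fitted.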

[11] = biological target: Retinoic acid receptor RXR-alpha (Homo sapiens) (UniProt P19793); test: TOX21_TR_RXR_BLA_Antagonist_Followup_ratio: Tox21 Thyroid Hormone Receptor beta Retinoid X Receptor alpha (RXRa) Antagonism Beta-lactamase (BLA) Follow-Up Assay, Ratio (AID 2283972)
Summary of the method: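 Beta-lactamase reporter readout as cleaved/uncleaved substrate ratio (460:530 nm) after 2 h substrate loading at room temperature. GAL4-RXRa bla HEK293T cells were exposed 16 h at 37C to 11-point compound series; loss of signal scored against DMSO baseline.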

[12] = TOX21_TR_RXR_BLA_Antagonist_Followup_viability: Viability Assessment in the Tox21 Thyroid Hormone Receptor beta Retinoid X Receptor alpha (RXRa) Antagonism Beta-lactamase (BLA) Follow-Up Assay (AID 2283979)
Summary of the method: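 Follow-up compounds (11 concentrations, triplicate) were incubated 16 h at 37C/5% CO2 with HEK293T RXRa-bla cells seeded at 2,500/well in charcoal-stripped-serum medium. ATP content by CellTiter-Glo luminescence gave viability; curves fitted in both directions against DMSO.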

[13] = biological target: Cellular tumor antigen p53 (Homo sapiens) (UniProt P04637); test: TOX21_p53_BLA_p4_ratio: Tox21 HCT-116 p53 Agonism Beta-lactamase Assay, Ratio, Phase 4 (AID 2283601)
Summary of the method: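 Signal is the blue/green (460nm/530nm) ratio of cleaved versus uncleaved CCF4-AM substrate, read after 2 h substrate loading. Cells were HCT116 carrying the p53-responsive beta-lactamase reporter, dosed 16 h at 37C, 5% CO2; CellTiter-Glo measured in parallel.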

[14] = biological target: Thyroid hormone receptor alpha (Rattus norvegicus) + Thyroid hormone receptor beta (Rattus norvegicus) (UniProt P18113+P63059); test: TOX21_TR_LUC_GH3_Antagonist_Followup: Tox21 GH3 Thyroid Hormone Receptor Antagonism Luciferase Follow-Up Assay (AID 2283942)
Summary of the method: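 Loss of T3-driven (1.0 nM final) reporter activity in GH3 cells was read by ONE-Glo luminescence after 24 h incubation at 37C; 15-point compound series spanned 92 uM to 5nM final, 1,500 cells/well.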

[15] = CCTE_Harrill_HTTr_Viability_MCF7: CCTE's 6-hour Cell Viability Assessment for the High-Throughput Transcriptomics (HTTr) Platform, in MCF-7 cells cultured in DMEM + 10% fetal bovine serum, Harrill Lab (AID 2284010; active = hit-call score of the fitted dose curve at least 0.9, where 1 is the maximum; inactive = score below 0.9)
Summary of the method: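 PI exclusion, high-content imaging; 8-pt dilution series, 6 h exposure; bidirectional fit vs DMSO (neg. ctrl/baseline); gain of signal = loss of membrane integrity.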

[16] = CCTE_Harrill_HTTr_Apoptosis_MCF7: CCTE's 6-hour Apoptosis Assessment for the High-Throughput Transcriptomics (HTTr) Platform, in MCF-7 cells cultured in DMEM + 10% fetal bovine serum, Harrill Lab (AID 2284011; active = hit-call score of the fitted dose curve at least 0.9, where 1 is the maximum; inactive = score below 0.9)
Summary of the method: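 Read-out: CellEvent Caspase 3/7 Green signal by high content imaging, gain-of-signal indicating apoptosis. MCF-7 cells, DMEM + 10% FBS, eight-point dilution series, 6 h exposure. Curves fitted bidirectionally relative to DMSO negative control.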

[17] = CCTE_Harrill_HTTr_CellCount_MCF7: CCTE's Cell Proliferation Assessment for the High-Throughput Transcriptomics (HTTr) Platform, Harrill Lab (AID 2284012);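 also: count of Hoechst-stained nuclei per well by high-content imaging in MCF-7 cells; cells exposed to compound for six hours; intended direction is loss of nuclei count meaning fewer cells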
Summary of the method: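 Readout: Hoechst nuclear count by high-content imaging. MCF-7, 8-point dilution series, 6 h exposure. Bidirectional fit vs DMSO baseline.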

Measured: AC50

Chain of Retinoic acid receptor RXR-alpha (Homo sapiens) (P19793 whole entry, looked up, the tested form may be a part): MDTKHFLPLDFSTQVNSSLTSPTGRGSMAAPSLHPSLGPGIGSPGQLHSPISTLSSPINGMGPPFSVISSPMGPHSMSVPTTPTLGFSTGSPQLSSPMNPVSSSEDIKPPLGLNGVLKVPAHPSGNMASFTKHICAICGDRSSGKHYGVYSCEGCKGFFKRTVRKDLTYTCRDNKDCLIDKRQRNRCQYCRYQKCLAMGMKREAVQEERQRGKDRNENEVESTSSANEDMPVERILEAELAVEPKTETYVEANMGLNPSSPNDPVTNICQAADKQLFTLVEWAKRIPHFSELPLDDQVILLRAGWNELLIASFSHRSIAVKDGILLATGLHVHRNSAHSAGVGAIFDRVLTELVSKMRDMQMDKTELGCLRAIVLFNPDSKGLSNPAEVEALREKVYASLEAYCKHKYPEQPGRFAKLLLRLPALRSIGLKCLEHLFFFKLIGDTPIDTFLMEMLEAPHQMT
Chain of THRB (gene 7068) (P10828 whole entry, looked up, the tested form may be a part): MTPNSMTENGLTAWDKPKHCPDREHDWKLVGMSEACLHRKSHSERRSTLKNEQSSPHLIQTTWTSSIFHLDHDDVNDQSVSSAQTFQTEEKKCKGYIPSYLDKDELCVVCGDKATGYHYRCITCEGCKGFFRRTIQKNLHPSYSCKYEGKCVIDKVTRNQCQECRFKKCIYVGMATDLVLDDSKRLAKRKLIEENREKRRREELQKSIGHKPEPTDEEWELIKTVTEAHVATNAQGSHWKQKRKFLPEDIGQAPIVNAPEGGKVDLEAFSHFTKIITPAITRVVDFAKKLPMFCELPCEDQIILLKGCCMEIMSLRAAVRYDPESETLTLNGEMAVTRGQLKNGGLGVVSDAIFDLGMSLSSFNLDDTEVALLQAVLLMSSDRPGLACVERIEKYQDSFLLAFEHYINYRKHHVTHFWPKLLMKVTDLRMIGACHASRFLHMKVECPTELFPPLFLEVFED
Chain of Cellular tumor antigen p53 (Homo sapiens) (P04637 whole entry, looked up): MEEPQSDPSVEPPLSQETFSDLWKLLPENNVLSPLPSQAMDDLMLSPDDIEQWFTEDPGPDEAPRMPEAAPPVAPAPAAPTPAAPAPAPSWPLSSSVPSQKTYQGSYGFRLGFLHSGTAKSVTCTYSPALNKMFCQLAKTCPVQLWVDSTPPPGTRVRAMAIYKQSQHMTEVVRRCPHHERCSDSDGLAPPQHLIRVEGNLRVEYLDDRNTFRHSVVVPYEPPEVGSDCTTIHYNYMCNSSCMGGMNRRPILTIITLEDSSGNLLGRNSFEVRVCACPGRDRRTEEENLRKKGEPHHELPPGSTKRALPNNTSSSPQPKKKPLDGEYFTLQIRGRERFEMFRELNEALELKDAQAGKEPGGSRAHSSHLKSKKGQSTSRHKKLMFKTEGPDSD

O=C(O)c1cccc(-c2noc(-c3ccccc3F)n2)c1
inactive: [1] | [2] | [3] | [4] | [6] | [7] | THRB (gene 7068) [8] | [9] | THRB (gene 7068) [10] | [11] | [12]
active: [5] 23 µM

COC(=O)Nc1nc2ccc(Sc3ccccc3)cc2[nH]1
active: [2] 99.9 nM and 139 nM | [4] 163 nM and 98.8 nM | [6] 161 nM and 97.3 nM | [13] 122 nM and 96.1 nM | THRB (gene 7068) [8] 0.868 µM
inactive: [1] | [3] | [5] | [7] | [9] | THRB (gene 7068) [10] | [11] | [12]

CC1(C)N=C(N)N=C(N)N1c1ccc(Cl)cc1
active: [1] 6.72 µM | [2] 28.2 µM | [3] 13.9 µM | [5] 6.46 µM | [7] 7.84 µM | [9] 32.1 µM
inactive: [4] | [6] | [13] | [14] | THRB (gene 7068) [8] | THRB (gene 7068) [10] | [11] | [12]

Cc1ncc(C[n+]2csc(CCOP(=O)(O)OP(=O)(O)O)c2C)c(N)n1
inactive: [1] | [2] | [3] | [4] | [5] | [6] | [13]

C[n+]1c2cc(N)ccc2cc2ccc(N)cc21 (tested in a mixture with another compound)
active: [2] 11.6 µM | [4] 9.45 µM | [6] 9.47 µM | [13] 6.18 µM | [14] 18.2 µM | THRB (gene 7068) [8] 36 µM | [11] 19.2 µM | [12] 16.5 µM
inactive: [1] | [3] | [5] | [7] | [9]

CCOC(=O)n1ccn(C)c1=S
inactive: [1] | [2] | [3] | [4] | [5] | [6] | [7] | [13] | [15] | [16] | [17]

CO[C@@H]1[C@H](OC(=O)/C=C/C=C/C=C/C=C/C(=O)O)CC[C@]2(CO2)[C@H]1[C@@]1(C)O[C@@H]1CC=C(C)C
inactive: [1] | [2] | [3] | [4] | [5] | [6] | [7] | [13] | [15] | [16]

Reference: PubChem BioAssay (EPA / NIEHS)
